About 830 (0.38%) of roughly 220,000 compounds were called active.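 How the source made its calls: active means compound inhibiting the enzyme by more than half at any dose during confirmatory dose-response retesting; inconclusive means strong single-dose inhibitors picked by rank but not retested; inactive means the rest.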 The list is a sample of the results. Measured potencies and affinities stand elsewhere.
The molecules below were run against Leucine aminopeptidase (Plasmodium falciparum (isolate 3D7)) (UniProt Q8IL11) (assay: P. falciparum M17LAP inhibitors, primary screen, biochemical, fluorogenic H-Leu-NHMec substrate, 1536-well (AID 1619;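 further: plate controls were full reaction with DMSO carrier for no effect and no enzyme background for full effect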)). Settings: recombinant M17LAP, H-Leu-NHMec fluorogenic kinetic assay; at 30 µM; hits give high values.
Sequence of Leucine aminopeptidase (Plasmodium falciparum (isolate 3D7)) (Q8IL11 whole entry, looked up): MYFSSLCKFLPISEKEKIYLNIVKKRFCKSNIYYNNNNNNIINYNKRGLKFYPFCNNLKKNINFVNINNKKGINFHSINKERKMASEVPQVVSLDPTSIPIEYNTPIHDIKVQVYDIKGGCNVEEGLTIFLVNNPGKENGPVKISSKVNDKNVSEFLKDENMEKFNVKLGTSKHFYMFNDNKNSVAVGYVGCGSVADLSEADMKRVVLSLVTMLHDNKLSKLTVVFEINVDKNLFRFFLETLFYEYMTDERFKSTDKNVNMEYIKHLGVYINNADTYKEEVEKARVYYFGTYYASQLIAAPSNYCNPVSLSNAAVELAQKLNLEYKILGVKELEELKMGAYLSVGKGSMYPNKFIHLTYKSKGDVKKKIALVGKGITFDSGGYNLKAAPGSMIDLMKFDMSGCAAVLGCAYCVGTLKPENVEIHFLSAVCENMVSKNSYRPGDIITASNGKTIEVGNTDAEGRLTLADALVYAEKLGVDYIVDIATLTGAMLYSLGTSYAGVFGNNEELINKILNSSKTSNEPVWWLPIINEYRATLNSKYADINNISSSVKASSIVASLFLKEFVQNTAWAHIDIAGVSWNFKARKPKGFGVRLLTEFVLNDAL

| Structure (SMILES) | inhibition |
| --- | --- |
| CC(=O)/C(=N\Nc1cccc(Cl)c1)Sc1nnc(-c2ccccc2)n1-c1ccccc1 | -10.1% (inactive) |
| CCC(Oc1ccccc1)C(=O)NC1C(=O)N2C1SC(C)(C)C2C(=O)O (stereo unspecified) | 19.9% (inactive) |
| Cn1c(=O)c2c(nc(N3CCCCC3)n2CCNC2=NCCC2)n(C)c1=O | 11.7% (inactive) |
| O=C(Nc1ccccc1)Nc1scc2c1c(=O)oc1ccccc12 | -3.24% (inactive) |
| COc1ccc(C(=O)N2CCc3cc(OC)c(OC)cc3C2c2cccc([N+](=O)[O-])c2)cc1OC (stereo unspecified) | -0.93% (inactive) |
| Cc1ccc(C2C(C#N)=C3N=C(N)c4ccccc4N3C3=C2C(=O)CCC3)cc1 (stereo unspecified) | -9.17% (inactive) |
| c1ccc2c(-c3nn[nH]n3)cccc2c1 | -2.27% (inactive) |
| Cn1c(-c2cccc3ccccc23)n[nH]c1=S | -3.33% (inactive) |
| O=C(Oc1ccc(Br)cc1C(=S)N1CCCC1)c1ccccc1F | -3.73% (inactive) |
| CN=C1SC(CC(=O)Nc2ccc(N3CCOCC3)cc2)C(=O)N1C (stereo unspecified) | -4.74% (inactive) |
| CSCCC(NC(=O)c1cc(C)oc1C)C(=O)O (stereo unspecified) | 5.74% (inactive) |
| CSCCC(NC(=O)c1ccc(C)o1)C(=O)O (stereo unspecified) | -6.5% (inactive) |
| COC(=O)c1cccc(NC(=O)c2onc3c2CCCC3)c1 | 10.6% (inactive) |
| Cc1cc(C(F)(F)F)nn1CC(=O)NNC(=S)Nc1ccc(Cl)cc1 | 19.4% (inactive) |
| Cc1cc(C(=O)N/N=C/C=C/c2cccc([N+](=O)[O-])c2)n[nH]1 | 26.9% (inactive) |
| CC(C)=N/N=C(/c1ccc([N+](=O)[O-])cc1)C12CN3CN(CN(C3)C1)C2 | 5.26% (inactive) |
| CCOC(=O)c1c(NC(=O)c2ccc(N3C(=O)C4C5C=CC(C5)C4C3=O)cc2)sc2c1CCCC2 (stereo unspecified) | -6.59% (inactive) |
| CCOC(=O)c1c(N2C(=O)C3C4C=CC(C4)C3C2=O)sc2c1CCC(C)C2 (stereo unspecified) | 2.96% (inactive) |
| CCOC(=O)c1c(NS(C)(=O)=O)sc2c1CCC(C)C2 (stereo unspecified) | 8.14% (inactive) |
| CCOC(=O)c1c(N)sc2c1CCC(CC)C2 (stereo unspecified) | -12.2% (inactive) |
| CCOC(=O)c1c(NC(=O)C2C3C=CC(C3)C2C(=O)O)sc2c1CC(C)(C)OC2 (stereo unspecified) | 31.8% (inactive) |
| CCOC(=O)c1c(NC(=O)C2C3C=CC(C3)C2C(=O)O)sc2c1CCCC2 (stereo unspecified) | 42% (inactive) |
| CCOC(=O)c1c(NC(=O)C2C3CCC(O3)C2C(=O)O)sc2c1CCC(CC)C2 (stereo unspecified) | 7.12% (inactive) |

| Structure (SMILES) | inhibition |
| --- | --- |
| CCOC(=O)c1c(NC(=S)Nc2ccccc2)sc2c1CCCCC2 | 3.6% (inactive) |
| Cc1ccc(-n2c(SCC(=O)Nc3cc(C)on3)nc3c([nH]c4ccccc43)c2=O)cc1 | 4.1% (inactive) |
| Cc1cc(C)n(CC(=O)c2cccc([N+](=O)[O-])c2)n1 | 7.13% (inactive) |
| CNC(=O)c1nc(C)c(C2(C)CC(c3cccc([N+](=O)[O-])c3)=NO2)s1 (stereo unspecified) | 11.9% (inactive) |
| Cn1c(=O)n(C/C=C/c2ccccc2)c(=O)c2c1nc1n2CCCN1c1ccc(F)cc1 | -5.1% (inactive) |
| O=C(C1=C[C@@H](c2ccc(Br)cc2)C[C@@H](OCCCCO)O1)N1CCN(Cc2ccccc2)CC1 | -0.63% (inactive) |
| Cc1nn(C)cc1S(=O)(=O)N1CCN(Cc2ccc(F)cc2Cl)CC1 | 3.03% (inactive) |
| CN1CCC(=NNC(=O)CN(c2cccc(Br)c2)S(C)(=O)=O)CC1 | 12.4% (inactive) |
| CCOc1ccc(C(=O)NCc2ccccc2)cc1Br | 5.79% (inactive) |
| CCOCCOC(=O)C1=C(C)N(C)C(=O)NC1c1cc(Cl)c(O)c(OC)c1 (stereo unspecified) | 2.91% (inactive) |
| NS(=O)(=O)c1ccc(NCC2COc3ccccc3O2)c([N+](=O)[O-])c1 (stereo unspecified) | 0.14% (inactive) |
| C=CCn1c(SCC(=O)O)nnc1-c1cccs1 | 0.97% (inactive) |
| CCn1c(SCC(=O)c2ccc(NS(=O)(=O)c3ccccc3)cc2)nnc1-c1cccs1 | 37% (inactive) |
| CCC(=O)Nc1ccc(C(=O)CSc2nnc(-c3ccccc3F)n2C2CC2)cc1 | 4.72% (inactive) |
| Cc1ccccc1OCc1nc2ccccc2c(=O)n1N | -9.96% (inactive) |
| CCOc1ccc(S(=O)(=O)Nc2ccc(O)c(Sc3ncn[nH]3)c2)cc1 | 71.4% (inactive) |
| COc1ccc(OC)c(S(=O)(=O)Nc2ccc(O)c(Sc3ncn[nH]3)c2)c1 | 38.9% (inactive) |
| Nc1c([N+](=O)[O-])cnnc1-c1ccccc1 | -9.73% (inactive) |
| Cc1n[nH]c(C)c1CNCc1c(C(=O)N2CCCCCCC2)nc2ccc(Cl)cn12 | -4.57% (inactive) |
| COc1ccc(NC(=O)CSc2nnc(NC(C)=O)s2)c([N+](=O)[O-])c1 | 11.8% (inactive) |
| CCOc1ccc(/C=C2\SC(=S)N(NS(=O)(=O)c3ccc(C)cc3)C2=O)cc1OC | 21.5% (inactive) |
| CCOc1ccc(/C=C2\SC(=S)N(C(C(=O)O)c3ccccc3)C2=O)cc1OC (stereo unspecified) | 30.6% (inactive) |
| CCOc1ccc(/C=C2\SC(=S)N(NS(=O)(=O)c3ccccc3)C2=O)cc1OC | 43.7% (inactive) |

| Structure (SMILES) | inhibition |
| --- | --- |
| CCOc1ccc(/C=C2/SC(=S)N(C(C(=O)O)c3ccccc3)C2=O)cc1OCC (stereo unspecified) | 21.4% (inactive) |
| COc1cc(/C=C2\SC(=S)N(NS(=O)(=O)c3ccc(C)cc3)C2=O)cc(OC)c1OC | 19.5% (inactive) |
| COc1cc(/C=C2\SC(=S)N(NS(=O)(=O)c3ccccc3)C2=O)cc(OC)c1OC | 27.3% (inactive) |
| COc1cc(=O)n(C)c2c(O)cccc12 | 4.51% (inactive) |
| Cc1nnc(NC(=O)CSc2nnc(Cc3ccccc3)n2Cc2ccccc2)s1 | 14.2% (inactive) |
| CCN(Cc1ccccc1)S(=O)(=O)c1ccc2c(c1)NC(=O)CC(=O)N2 | 0.95% (inactive) |
| CCCCC1=CC2=CC(=O)C(C)(OC(=O)CC)C(=O)C2=CN1CCc1c[nH]c2ccccc12 (stereo unspecified) | -3.57% (inactive) |
| CCCn1c(=O)c(C(=O)N/N=C/c2ccc(F)cc2)c(O)c2ccccc21 | -4.04% (inactive) |
| O=C(Cn1nc(-c2ccccc2)c2ccccc2c1=O)Nc1ccc2c(c1)nc1n2CCOC1 | -12.9% (inactive) |
| C=CCn1c(N)cc(=O)nc1SCC(=O)Nc1ccccc1 | 20% (inactive) |
| C=CCn1c(N)cc(=O)nc1SCC(=O)Nc1ccc(C)cc1 | 23.5% (inactive) |
| C=CCn1c(SCC(=O)Nc2ccccc2OC)nc(O)c(CC)c1=O | 35.8% (inactive) |
| Cn1ccnc1SCC(=O)Nc1cccc2ccccc12 | 16.9% (inactive) |
| Cn1c(=O)c2c(nc(SCC(=O)Nc3ccccc3)n2C)n(C)c1=O | 0.43% (inactive) |
| Nc1cc(=O)nc(SCC(=O)Nc2ccccc2)n1-c1ccccc1 | 22.1% (inactive) |
| C=CCn1c(SCC(=O)Nc2cccc3ccccc23)nnc1-c1cnccn1 | 1.49% (inactive) |
| Nc1cc(=O)nc(SCC(=O)Nc2cccc3ccccc23)n1CCc1ccccc1 | 43.5% (inactive) |
| COc1cc2c(cc1NC(=O)/C=C/c1ccc([N+](=O)[O-])cc1)oc1ccccc12 | -1.67% (inactive) |
| CC1=C/C(=N\NC(=O)c2ccc(O)cc2)CC1 | 12.2% (inactive) |
| COc1ccccc1-c1nnc(SC(C(=O)c2c[nH]c3ccccc23)c2ccccc2)n1C (stereo unspecified) | 6.65% (inactive) |
| CCCC(=O)NNC(=O)CCC(=O)Nc1ccccc1Cl | 6.3% (inactive) |
| Cc1cc(-c2onc(C)c2C(=O)O)no1 | -2.33% (inactive) |
| CC(C)C1CC(CCN2CCCCC2)(c2ccccc2)CCO1 (stereo unspecified) | -6.12% (inactive) |

| Structure (SMILES) | inhibition |
| --- | --- |
| CC(=O)N1CCc2cc(C(=O)CN3CCN(c4ccccn4)CC3)ccc21 | 8.66% (inactive) |
| COc1ccc(Cl)cc1-c1nc(SCC(=O)NC(C)C(C)C)n[nH]1 (stereo unspecified) | -5.32% (inactive) |
| CCc1c(O)nc(SCC(=O)Nc2ccccc2)n(-c2ccccc2)c1=O | -0.62% (inactive) |
| CCc1c(O)nc(SCc2ccccc2)n(C(C)CC)c1=O (stereo unspecified) | 36.5% (inactive) |
| O=C(NCc1ccco1)C1CC(c2ccc(Cl)cc2)=NO1 (stereo unspecified) | 2.33% (inactive) |
| CC(C)(C)c1cc(C(=O)O)n(Cc2ccc(Cl)cc2Cl)n1 | -0.53% (inactive) |
| O=Nc1c(O)n(Cc2ccc(Cl)cc2Cl)c2ccccc12 | -0.24% (inactive) |
| O=C(COC(=O)C1(c2ccc(Cl)cc2)CCCC1)NCc1ccco1 | -0.44% (inactive) |
| Fc1ccc(/C=N/NC(=S)Nc2cccnc2)cc1F | 8.17% (inactive) |
| Oc1ccc(/C=N/NC(=S)Nc2cccnc2)cc1 | 33.2% (inactive) |
| O=C(CSc1nnc(-c2ccc(Cl)cc2)n1Cc1ccco1)NCc1ccc2c(c1)OCO2 | 7.75% (inactive) |
| O=C(N/N=C/c1cccs1)c1cccc2cc[nH]c12 | 8.58% (inactive) |
| C=CCOc1ccc(/C=C2\C(=N)N3N=C(S(=O)(=O)CC)SC3=NC2=O)cc1OC | 1.58% (inactive) |
| CCS(=O)(=O)C1=NN2C(=N)/C(=C\c3ccc(SCc4ccco4)o3)C(=O)N=C2S1 | 33.6% (inactive) |
| COc1ccc(/C=C/C(=O)NCC(=O)N2CCC(N(C)CCN3CCOCC3)CC2)cc1OC | 0.93% (inactive) |
| COC(=O)c1sc2nc(CN3CCN(c4ccc(OC)cc4)CC3)[nH]c(=O)c2c1C | 0.73% (inactive) |
| CC(C)C(=O)Nc1ccccc1C(=O)OCC(=O)c1ccc2c(c1)OCCO2 | 0.77% (inactive) |
| O=C(COC(=O)c1ccccc1NC(=O)C1CC1)c1ccc2c(c1)OCCO2 | 12.2% (inactive) |
| O=Cc1ccc(-c2cccc(C(=O)O)c2)o1 | 17% (inactive) |
| O=C1c2ccccc2C(=O)N1CCCc1nc(-c2ccncc2)no1 | -5.77% (inactive) |
| CCOC(=O)N1CCN(C(=O)CCN2C(=O)COc3ccc(C)cc32)CC1 | -3.49% (inactive) |
| Cc1c(NC(=O)CSc2nc3ccccc3s2)c(=O)n(-c2ccccc2)n1C | 14.2% (inactive) |

Reference: PubChem BioAssay AID1619 (SRMLSC, 2009)
